Only some compounds are listed: those with a hit (about 3.6% of all), similar ones and a draw of the others.
BoNT-F LC inh – BoNT/F light chain protease inhibitors, primary screen, biochemical, flow cytometry, MLPCN library. Botulinum neurotoxin type F light chain protease (Clostridium botulinum). Multiplex microsphere protease cleavage assay. inhibition, % at 10 µM. 360,000 tested, 0.22% active; in the data active = inhibition above about 35%, passing the limit was not always enough; inconclusive = no clear call, values can overlap the other calls
SARS 3CLpro inh – SARS-CoV 3CLpro protease inhibitors, primary screen, biochemical, quenched FRET | recombinant SARS-CoV 3CLpro, quenched FRET peptide cleavage | inhibition, % at 6 µM | 290,000 tested, 0.14% active | AID 1706, 2009; in the data active = inhibition above about 12%
BJeLR lethal – MLPCN primary cell-based screen for lethality selective to Ras in HRASV12 cells; inhibition, % (test concentration not listed); 300,000 tested, 0.17% active; BJeLR (HRASV12) viability, CellTiter-Glo ATP luminescence, 48 h; in the data active = inhibition above about 50%; inconclusive = no clear call, values can overlap the other calls
Autofluor counter – counter-screen for toxin protease inhibitors: compound fluorescence | compound autofluorescence counterscreen, microsphere flow cytometry; active compounds read high | 360,000 tested, 3.1% active | fluorescence intensity (test concentration not listed); in the data active = fluorescence intensity above about 16000; inconclusive = no clear call, values can overlap the other calls
BoNT A protease – BoNT/A light chain protease inhibitors, primary screen, biochemical, flow cytometry, MLPCN library. Botulinum neurotoxin type A light chain protease (Clostridium botulinum A str. ATCC 3502). multiplex microsphere protease substrate cleavage. inhibition, % at 10 µM. 360,000 tested, 0.17% active
Anthrax LF inh2 – Bacillus anthracis LF protease inhibitors, primary screen, biochemical, multiplex microsphere, MLPCN library; multiplex microsphere protease cleavage assay; 360,000 tested, 0.12% active; Lethal factor (Bacillus anthracis), P15917; AID 588501, 2011; inhibition, % at 10 µM
A number is an active result; – = inactive; ? = inconclusive; · = not tested or not shown. Rule as the data show it, unless noted: active = inhibition above about 30%; inconclusive = no clear call, values can overlap the other calls; inactive = below that.

SMILES	BoNT-F LC inh	SARS 3CLpro inh	BJeLR lethal	Autofluor counter	BoNT A protease	Anthrax LF inh2
CC1(C)NC(=O)N(CCOCCOc2ccc3ccccc3c2Br)C1=O	–	–	–	21501	–	–
O=C(Cn1nnc(-c2ccc(S(=O)(=O)N3CCCC3)cc2)n1)NCC1CCCO1 (configuration not stated)	–	–	–	22963	–	–
N=c1c2c(-c3ccccc3)c(-c3ccccc3)n(Cc3ccco3)c2ncn1CCCn1ccnc1	–	–	52	–	–	–
COc1cccc(C(=O)N(Cc2nc(-c3ccc(C)cc3)no2)C(C)C)c1	–	–	–	23492	?	–
CN(C)/C=N/c1ncc(C(=O)c2ccc(Cl)cc2)s1	–	–	–	22056	–	–
COCCC1CCCCN1C(=O)c1cccc(OC2CCN(C3CCCC3)CC2)c1 (configuration not stated)	–	–	–	–	–	–
Cc1cc(S(=O)(=O)N2CCCCC2)c(C)s1	–	–	–	–	–	–
Cc1c(OCC(=O)C(C)(C)C)ccc2c3c(c(=O)oc12)CCCC3	?	–	–	–	–	–
CCOC(=O)N1CCN(C(=O)/C(=C/c2ccc(OC)c(OC)c2)NC(=O)c2ccccc2)CC1	–	–	–	–	–	–
O=C(CNC(=O)c1ccc(Cl)cc1Cl)OCn1nnc2ccccc2c1=O	–	·	–	–	–	–
O=C(Cn1[nH]c(=O)c2ccccc2c1=O)NC1CCCCCC1	–	–	–	–	–	–
CCOC(=O)C1=C(C)N(c2ccccc2)C(=O)/C1=C\c1cccs1	–	–	–	–	–	–
Cc1cccc(Nc2nnc(SCC(=O)c3c(N)n(C4CC4)c(=O)[nH]c3=O)s2)c1	–	·	·	–	–	–
COc1cccc(CN2CCN(Cc3cc(OC)c(OC)cc3[N+](=O)[O-])CC2)c1	–	–	–	16274	?	–
CCCN(CCC)S(=O)(=O)c1ccc(NS(=O)(=O)c2ccc(F)cc2)cc1	–	–	–	17098	–	–
C(=N\Nc1nc2ccccc2[nH]1)/c1ccc2ncccc2c1	–	–	88	–	–	–
COc1ccc(NC(=O)N2CC(C)OC(C)C2)cc1OC (configuration not stated)	–	–	–	24184	–	–
O=C(NCc1ccc2c(c1)OCO2)c1ccc(-n2cnnn2)cc1	–	–	–	16294	?	–
COC(=O)C1=CN(C)C=C(C(=O)OC)C1c1ccc(O)c(OC)c1	–	–	–	23196	?	–
Cc1cc(=O)[nH]c(N/N=C/c2ccccn2)n1	–	–	–	–	–	–
CCCOc1ccc(/C=c2\sc3ncnn3c2=O)cc1	–	–	–	–	–	–
COc1ccc(Cc2c(-c3ccccc3)nc3ccc(Br)cn23)c(C)c1	–	·	·	–	40	–
CC(=O)Nc1cccc(NC(=O)C2CC(=O)N(C3CCCCC3)C2)c1 (configuration not stated)	–	–	–	–	–	–
C[C@@]12C(=O)N(c3cccc(F)c3)C(=O)N1[C@@H]1c3ccccc3OC[C@@H]1[C@H]2c1ccccc1	–	·	·	–	–	–
CCCCNCc1cc(Br)c(OCC(=O)N2CCOCC2)c(OC)c1	–	–	–	16518	–	–
SMILES	BoNT-F LC inh	SARS 3CLpro inh	BJeLR lethal	Autofluor counter	BoNT A protease	Anthrax LF inh2
CC1CCN(c2nc3c(c(=O)n(C)c(=O)n3C)n2CCSc2nc3ccccc3s2)CC1	–	–	–	–	–	–
Cc1ccc(O)c(-c2cc3ccccc3[nH]2)c1	–	–	–	23551	–	–
COc1cc2[nH]cc(C(=O)NCCc3ccccc3)c(=O)c2cc1OC	–	–	·	17186	–	–
Cn1c(=O)c2c(nc(CN3CCN(C(=O)c4ccco4)CC3)n2Cc2ccccc2)n(C)c1=O	–	–	–	–	–	–
CC(C)NC(=S)N1CCN(Cc2ccc3c(c2)OCO3)CC1	–	–	–	–	–	–
O=[N+]([O-])c1cccnc1N1CCCCC1	–	–	–	22095	–	–
c1ccc(-c2nnnn2-c2ccccc2)cc1	–	–	–	–	–	–
Cc1nc2c(C(=O)NCCC3=CCCCC3)c[nH]n2c(=O)c1Cl	–	–	–	23190	–	–
O=C(NC1CCCCC1)C(c1ccco1)N(C(=O)c1csnn1)C1CCCC1 (configuration not stated)	–	–	–	22986	–	–
COCC(=O)NC1CCN(S(=O)(=O)c2ccc(C(=O)O)cc2)CC1	–	–	–	20353	–	–
CCCNC(=O)c1cc(-c2ccc(OC)cc2)on1	–	–	–	16440	–	–
O=C(NCCCN1CCOCC1)c1cc(-c2ccc(Br)cc2)on1	–	–	–	18589	–	–
COc1ccc(Nc2cc(C(=O)NCCCN3CCOCC3)c3ccccc3n2)cc1	–	–	–	–	–	–
CCOc1ccc(NC(=O)C2CC=CCC2C(=O)O)cc1 (configuration not stated)	–	–	–	22332	–	–
O=C(c1ccco1)N(c1ccccn1)c1ccccn1	–	–	–	22821	?	–
CC(C)NC(=O)NC(=O)COC(=O)c1ccc(F)cc1F	–	–	–	–	–	–
COc1ccc(C(CNC(=O)c2cccc(NS(=O)(=O)c3ccc(C)c(F)c3)c2)N2CCOCC2)cc1 (configuration not stated)	·	·	–	·	·	·
C[C@H](CO)N1C[C@H](C)[C@@H](CN(C)Cc2cncnc2)Oc2cc(Br)ccc2S1(=O)=O	–	·	·	–	–	–
C#CC(CC)(CC)NC(=O)NC1CCCCC1	–	–	–	–	–	–
COC(=O)CCS(=O)(=O)c1nc(-c2ccccc2)cc(C(F)(F)F)n1	–	–	–	21982	–	–
CCCCCCC1CC(C)(/C(C)=N/NC(N)=O)OC1=O (configuration not stated)	–	–	–	18949	–	–
CC(c1cccs1)N(Cc1ccco1)C(=O)Nc1ccc(Cl)c(Cl)c1 (configuration not stated)	–	–	–	17014	–	–
CCOC(=O)CC1C(=O)NCCN1C(=O)c1cccc(OC)c1 (configuration not stated)	–	–	–	–	–	–
COc1cc(-c2nc(-c3cccnc3)no2)cc(OC)c1OC	–	–	–	–	–	–
CCc1c(C)sc(NC(=O)c2cc(C)on2)c1C#N	–	–	–	–	–	–
CC(C)n1cnc2c(N(C)c3ccccc3)nc(N(CCN(C)C)Cc3ccccc3)nc21	–	·	–	–	–	–

Screening results (PubChem BioAssay)
